The values that follow come from PubChem BioAssay (NCI).

Assay [1] can be described thus: NCI Yeast Anticancer Drug Screen. Data for the rad50 strain (AID 155).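 Further: 0% = growth of vehicle-only cultures of the same strain.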 The following applies: S. cerevisiae rad50 strain growth inhibition, active compounds read high. In outline:
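Readout: growth inhibition relative to vehicle-treated cultures. Compound exposure was carried out in a genetically defined yeast strain deficient in DNA damage repair.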

Assay [2] is described as follows: NCI Yeast Anticancer Drug Screen. Data for the mec2-1 strain (AID 157). The conditions noted are these: S. cerevisiae mec2-1 strain, active compounds read high. In outline: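 Using mec2-1 yeast: add compound, measure growth, express inhibition versus vehicle-treated cultures.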
The nature of assay [3]: NCI Yeast Anticancer Drug Screen. Data for the sgs1 mgt1 strain (AID 161).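 Further: 0% = growth of cultures given vehicle only.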 The following applies: S. cerevisiae sgs1 mgt1 strain, active compounds read high. An outline of the steps:
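Compounds are added to genetically altered yeast, and growth is compared with cultures given vehicle alone to give percent inhibition.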

A short description of assay [4]: NCI Yeast Anticancer Drug Screen. Data for the cln2 rad14 strain (AID 165).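 Further: 0% = growth equal to vehicle treated cultures.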 The conditions noted are these: S. cerevisiae cln2 rad14 strain, active compounds read high. In outline:
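Yeast strain cln2 rad14, bearing defects in cell cycle control and DNA repair, serves as the test system; values reflect growth inhibition compared with vehicle.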

Assay [5] in a line: NCI Yeast Anticancer Drug Screen. Data for the bub3 strain (AID 167). The following applies: S. cerevisiae bub3 mutant strain, active compounds read high. In outline:
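Readout: yeast growth inhibition, expressed relative to vehicle-only wells. The test organism is a mutant strain from a panel with lesions in DNA repair or checkpoint genes.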

Assay [6] can be described thus: NCI Yeast Anticancer Drug Screen. Data for the mlh1 rad18 strain (AID 175). The following applies: S. cerevisiae mlh1 rad18 strain growth inhibition, active compounds read high. An outline of the steps:
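Steps: expose repair-defective yeast to compound; measure growth; express inhibition against vehicle-treated controls.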

Setting [7] is: at 5.0 µM (retest, dose inferred, filed as 0.5).
Setting [8] is: at 50.0 µM (retest, dose inferred, filed as 5.0).

The panel holds about 79,000 compounds, 15% with a hit somewhere; the sample as a whole holds those more often. Unmarked numbers belong to inactive results. Activity calls are given as the source filed them. No stated cut-off is given here; in the data, active means growth inhibition above about 70%; inactive means the rest.

Regarding `CC(NNC(=S)N1CCCCCC1)c1cc2ccccc2cn1` (stereo not given), the growth inhibition in assay [1] (setting [7]) is 52%; in assay [1] (setting [8]), 95% (active); in assay [1] (at 50.0 µM), 86.2% (active); in assay [2] (setting [7]), 65%; in assay [2] (setting [8]) it was 97% (active); in assay [2] (at 50.0 µM) it was 78.7% (active). Further, the growth inhibition in assay [3] (setting [7]) is 93% (active); in assay [3] (setting [8]), 96% (active); in assay [3] (at 50.0 µM), 86.6% (active); in assay [4] (setting [7]), 90% (active); in assay [4] (setting [8]), 91% (active); in assay [4] (at 50.0 µM) it was 68.5%. The growth inhibition in assay [5] (setting [7]) was 87% (active); in assay [5] (setting [8]) it was 96% (active); in assay [5] (at 50.0 µM) it was 83.5% (active); in assay [6] (setting [7]), 47%; in assay [6] (setting [8]), 95% (active); in assay [6] (at 50.0 µM), 90.5% (active).
With `C=C1C(=O)O[C@H]2C3C(=C(C)CC[C@@H]12)C(=O)[C@@H]1OC31C` (stereo not given in full), the growth inhibition in assay [1] (setting [7]) was 22%; in assay [1] (setting [8]), 49%; in assay [1] (at 50.0 µM), 36.8%; in assay [2] (setting [7]), 16%; in assay [2] (setting [8]), 52%; in assay [2] (at 50.0 µM) it was 37.2%. In addition, the growth inhibition in assay [3] (setting [7]) is 35%; in assay [3] (setting [8]), 74% (active); in assay [3] (at 50.0 µM), 46%; in assay [4] (setting [7]) it was 19%; in assay [4] (setting [8]) it was 51%; in assay [4] (at 50.0 µM), 34%. For the same compound, the growth inhibition is 21% in assay [5] (setting [7]); 60% in assay [5] (setting [8]); 23.9% in assay [5] (at 50.0 µM); 19% in assay [6] (setting [7]); 62% in assay [6] (setting [8]); 46.2% in assay [6] (at 50.0 µM).
`O=C1/C(=C/c2cccc([N+](=O)[O-])c2)CCCc2ccccc21`: the growth inhibition was 4% in assay [1] (setting [7]); 92% (active) in assay [1] (setting [8]); 73.5% (active) in assay [1] (at 50.0 µM); 7% in assay [2] (setting [7]); 94% (active) in assay [2] (setting [8]); 68.8% in assay [2] (at 50.0 µM). In addition, the growth inhibition in assay [3] (setting [7]) was 13%; in assay [3] (setting [8]), 94% (active); in assay [3] (at 50.0 µM), 83.2% (active); in assay [4] (setting [7]), -5%; in assay [4] (setting [8]), 91% (active); in assay [4] (at 50.0 µM), 70.7% (active). The growth inhibition in assay [5] (setting [7]) was 20%; in assay [5] (setting [8]), 94% (active); in assay [5] (at 50.0 µM), 84.8% (active); in assay [6] (setting [7]), 9%; in assay [6] (setting [8]) it was 93% (active); in assay [6] (at 50.0 µM) it was 75.9% (active).
Take `O=C1CN(CCN2CCOCC2)CC(=O)N2CCCCN12`: the growth inhibition was 1% in assay [1] (setting [7]); -1% in assay [1] (setting [8]); 3.3% in assay [1] (at 50.0 µM); -2% in assay [2] (setting [7]); -1% in assay [2] (setting [8]); 2.55% in assay [2] (at 50.0 µM). In addition, the growth inhibition in assay [3] (setting [7]) is 3%; in assay [3] (setting [8]) it was 7%; in assay [3] (at 50.0 µM), 32.6%; in assay [4] (setting [7]) it was -8%; in assay [4] (setting [8]), 2%; in assay [4] (at 50.0 µM), 11.6%. Also, the growth inhibition is -6% in assay [5] (setting [7]); -3% in assay [5] (setting [8]); 5.7% in assay [5] (at 50.0 µM); -1% in assay [6] (setting [7]); -2% in assay [6] (setting [8]); 1.45% in assay [6] (at 50.0 µM).
As to `Oc1cc(F)cc2cccnc12`, the growth inhibition in assay [1] (setting [7]) is 43%; in assay [1] (setting [8]), 92% (active); in assay [1] (at 50.0 µM), 92.3% (active); in assay [2] (setting [7]), 46%; in assay [2] (setting [8]) it was 91% (active); in assay [2] (at 50.0 µM) it was 94.3% (active). Also, the growth inhibition in assay [3] (setting [7]) is 99% (active); in assay [3] (setting [8]) it was 99% (active); in assay [3] (at 50.0 µM) it was 94.1% (active); in assay [4] (setting [7]) it was 88% (active); in assay [4] (setting [8]), 100% (active); in assay [4] (at 50.0 µM), 92.5% (active). The growth inhibition in assay [5] (setting [7]) is 100% (active); in assay [5] (setting [8]), 100% (active); in assay [5] (at 50.0 µM), 93.3% (active); in assay [6] (setting [7]), 42%; in assay [6] (setting [8]), 99% (active); in assay [6] (at 50.0 µM), 91.3% (active).
On to `CCC(C)OC(=O)Nc1cccc(Cl)c1` (stereo not given), for which the growth inhibition was 12% in assay [1] (setting [7]); 61% in assay [1] (setting [8]); 83.4% (active) in assay [1] (at 50.0 µM); -7% in assay [2] (setting [7]); 1% in assay [2] (setting [8]); 23.9% in assay [2] (at 50.0 µM). The growth inhibition in assay [3] (setting [7]) was 4%; in assay [3] (setting [8]), 14%; in assay [3] (at 50.0 µM) it was 79.5% (active); in assay [4] (setting [7]), 6%; in assay [4] (setting [8]), -16%; in assay [4] (at 50.0 µM), 14.8%. Besides, the growth inhibition is -19% in assay [5] (setting [7]); -8% in assay [5] (setting [8]); 1.4% in assay [5] (at 50.0 µM); 5% in assay [6] (setting [7]); 29% in assay [6] (setting [8]); 78.8% (active) in assay [6] (at 50.0 µM).
On to `CCN(C(=O)C(F)(F)F)c1ccc2c(c1)C(=O)c1ccccc1-2`, for which the growth inhibition in assay [1] (setting [7]) is 0%; in assay [1] (setting [8]) it was 34%; in assay [1] (at 50.0 µM), 26.1%; in assay [2] (setting [7]) it was 1%; in assay [2] (setting [8]), 12%; in assay [2] (at 50.0 µM), -2.65%. The growth inhibition is -4% in assay [3] (setting [7]); 87% (active) in assay [3] (setting [8]); 42.6% in assay [3] (at 50.0 µM); 0% in assay [4] (setting [7]); 20% in assay [4] (setting [8]); -18.2% in assay [4] (at 50.0 µM). Moreover, the growth inhibition is 38% in assay [5] (setting [7]); 70% (active) in assay [5] (setting [8]); 84% (active) in assay [5] (at 50.0 µM); -1% in assay [6] (setting [7]); 60% in assay [6] (setting [8]); 10% in assay [6] (at 50.0 µM).
Consider `O=[N+]([O-])c1ncn(C2OC(CO)C(O)C2O)c1S` (stereo not given), for which the growth inhibition is -5% in assay [1] (setting [7]); -3% in assay [1] (setting [8]); -2.85% in assay [1] (at 50.0 µM); 2% in assay [2] (setting [7]); -8% in assay [2] (setting [8]); 24.6% in assay [2] (at 50.0 µM). In addition, the growth inhibition in assay [3] (setting [7]) is -1%; in assay [3] (setting [8]), -3%; in assay [3] (at 50.0 µM) it was 14.6%; in assay [4] (setting [7]), -3%; in assay [4] (setting [8]), -5%; in assay [4] (at 50.0 µM) it was 66.1%. Further, the growth inhibition is -12% in assay [5] (setting [7]); -14% in assay [5] (setting [8]); 1.15% in assay [5] (at 50.0 µM); -6% in assay [6] (setting [7]); -8% in assay [6] (setting [8]); 8.05% in assay [6] (at 50.0 µM).
For the compound `COc1ccc(C2c3cc4c(cc3OC(N3CCCC3)C2C)OCO4)c(OC)c1` (stereo not given), the growth inhibition in assay [1] (setting [7]) is -3%; in assay [1] (setting [8]), 77% (active); in assay [1] (at 50.0 µM), 94.5% (active); in assay [2] (setting [7]), -5%; in assay [2] (setting [8]), 53%; in assay [2] (at 50.0 µM) it was 94.2% (active). The growth inhibition in assay [3] (setting [7]) is 1%; in assay [3] (setting [8]), 74% (active); in assay [3] (at 50.0 µM), 88.2% (active); in assay [4] (setting [7]), -4%; in assay [4] (setting [8]), 68%; in assay [4] (at 50.0 µM) it was 71% (active). The growth inhibition was -6% in assay [5] (setting [7]); 68% in assay [5] (setting [8]); 87.8% (active) in assay [5] (at 50.0 µM); -3% in assay [6] (setting [7]); 82% (active) in assay [6] (setting [8]); 93.5% (active) in assay [6] (at 50.0 µM).
As for `CC(=O)N1c2ccccc2Sc2ccc(C(=O)CCl)cc21`, the growth inhibition in assay [1] (setting [7]) is 14%; in assay [1] (setting [8]), 79% (active); in assay [1] (at 50.0 µM), 95.7% (active); in assay [2] (setting [7]), 19%; in assay [2] (setting [8]), 95% (active); in assay [2] (at 50.0 µM), 95.7% (active). In addition, the growth inhibition in assay [3] (setting [7]) was 15%; in assay [3] (setting [8]), 91% (active); in assay [3] (at 50.0 µM), 93.9% (active); in assay [4] (setting [7]), 9%; in assay [4] (setting [8]), 50%; in assay [4] (at 50.0 µM), 81.2% (active). Moreover, the growth inhibition in assay [5] (setting [7]) was 8%; in assay [5] (setting [8]), 91% (active); in assay [5] (at 50.0 µM), 95.8% (active); in assay [6] (setting [7]), 30%; in assay [6] (setting [8]), 94% (active); in assay [6] (at 50.0 µM), 94.7% (active).
